“And” between values parts separate entries of the source, which are not always exact repeats. Equal entries are not always repeated. The panel holds about 83,000 compounds, 20% with a hit somewhere; the sample as a whole holds those more often.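 The endpoint reported here, percent growth, reads 100 for growth as untreated, 0 for no net growth and -100 for all cells dead.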 The source made the active and inactive calls.
tested on: CAKI-1 renal; test: NCI-60 one-dose screen, 48 h (100 = growth as untreated, 0 = no growth, -100 = all killed); conditions: 10 µM
Protocol: Growth inhibition of the CAKI-1 human tumor cell line is measured as a screen for anti-cancer activity. Cells are grown in 96 well plates and exposed to the test compound for 48 hours. Compounds are tested at a single concentration, which is 10^-5 M for most compounds. The reported endpoint is percent growth (GI% or GIPRCNT), where numbers from 0 - 100% represent growth inhibition, and numbers from -100% - 0 represent cell death. For example, a value of 40 represents 60% growth inhibition. A value of 0 means no net growth occurred over the course of the experiment. A value of -40 indicates 40% of cells at the beginning of the experiment died by the end of the experiment. A value of -100 means all cells are dead at the end of the experiment.
NCI-60 Human Tumor Cell Lines Screen was performed using the standard one-dose NCI protocol, which is described in more detail at https://dtp.cancer.gov/discovery_development/nci-60/default.htm.
Compounds with GIPRCNT values below 10 were considered active. Activity score was based on GIPRCNT using the following formula: […]
Score is 0 for GIPRCNT values of 100 or above, 50 for GIPRCNT values of 0, and 100 for GIPRCNT values of -100.

Compound	growth
Cc1[nH]c(-c2nc3ccccc3[nH]2)c(C)c1C(=O)NC(C)C1CCCCC1 (stereo not given)	85.8% (inactive)

same assay, conditions: 10 µM unless noted

Compound	growth
COc1cc(C(=O)N/N=C/c2ccc(N(C)C)cc2)cc(OC)c1OC	68.3% (inactive)
CNc1cc(-c2cccc(OC(F)(F)F)c2)nc2ccc(N3CCCC3)cc12	68.2% (inactive) and -88.8% (active) and -50.9% (active)
COc1ccccc1NC(=O)OCC#CCOC(=O)Nc1ccccc1OC	94.3% (inactive) and 88.6% (inactive)
O=C1CCN(Cc2ccccc2)C(=S)N1	101% (inactive) and 96.1% (inactive)
Cc1cc(O)c2c(c1)C(=O)c1cc(O)cc(O)c1C2=O	72.2% (inactive) and 95.2% (inactive)
COc1cc(NS(C)(=O)=O)ccc1Nc1c2ccccc2nc2c(C)cccc12	-35.7% (active) and -10.5% (active)
COc1cc2c(c(OC)c1OC)-c1ccc(OC)c(=O)cc1[C@@H](NC(C)=O)CC2	36.5% (inactive) and 21% (inactive) and 20.3% (inactive)
Oc1ccccc1C=NCC1CCC(CN=Cc2ccccc2O)CC1 (stereo not given)	46.1% (inactive)
Clc1ccc(NC(Nc2ccc(Cl)cc2)C(Cl)(Cl)Cl)cc1	66% (inactive)
NC(=O)c1ccccc1OCC(O)CO (stereo not given)	97.5% (inactive)
CCN(CC)CCNc1cc(-c2cccc(OC(F)(F)F)c2)nc2ccc(N3CCCC3)cc12	49.1% (inactive) and 34.2% (inactive) and 23.1% (inactive)
O=C(N/N=C/c1ccccc1)N/N=C/c1ccccc1	92.2% (inactive) and 114% (inactive)
Cc1c(Cl)cccc1NCN1C(=O)c2ccccc2C1=O	94.4% (inactive)
COc1cc2nc(N3CCC[C@@H](NC(=O)C4COc5ccccc5O4)C3)nc(N)c2cc1OC (stereo not given in full)	92% (inactive) and 89.6% (inactive)
Cn1c(=O)c2[nH]c(CCCCCCCCc3nc4ccccc4[nH]3)nc2n(C)c1=O	49.7% (inactive) and 57.9% (inactive)
O=C1c2ccccc2C(=O)N1/N=C/c1ccc2c(c1)OCO2	110% (inactive)
CCCCOc1cc(C(=O)NCCN(CC)CC)c2ccccc2n1	73.6% (inactive) and 92.8% (inactive)
Nc1nc(SC/C=C/CCl)c2[nH]cnc2n1	105% (inactive) and 112% (inactive)
Nc1ccn(C2OC(CO)C(O)C2O)c(=O)n1 (stereo not given)	26.9% (inactive) and 4.29% (active) and 95.4% (inactive)

Compound	growth
NC(=O)NO	83.9% (inactive) and 77.2% (inactive)
CC(=O)Oc1cc(C(=O)O)cc(OC(C)=O)c1OC(C)=O	99.5% (inactive) and 95.5% (inactive)
COc1ccccc1/C=N\N=C(N/N=C/c1ccccc1OC)N/N=C/c1ccccc1OC	43.6% (inactive) and 33.7% (inactive)
CC(C(=O)O)n1cc(C#N)c(=O)[nH]c1=O (stereo not given)	86.5% (inactive) and 93.1% (inactive)
CNC(=O)c1cccc(-c2ccc3c(N4CCOC[C@@H]4C)nc(N4CCOC[C@@H]4C)nc3n2)c1	9.85% (active) and -15.3% (active)
CN1CCN(Cc2occc(=O)c2O)CCN(C)CCN(Cc2occc(=O)c2O)CC1	99.7% (inactive) and 42.1% (inactive)
CCCCCCCCCCCCCCCc1cc(O)ccc1N	68.2% (inactive) and 1.52% (active)
Nc1cc(-c2cccc(OC(F)(F)F)c2)nc2ccc(N3CCCC3)cc12	30.7% (inactive) and 35.3% (inactive) and 41.7% (inactive)
COc1cc(-c2nccc3cc4c(cc23)OCO4)cc(OC)c1OC	20% (inactive) and 30.8% (inactive)
CCN(CC)CCCC(C)N(Cc1ccccc1)CC(O)c1ccc(Cl)cc1 (stereo not given)	109% (inactive)
COc1ccc(Cn2c(NCCN=C(N)N)nc(=O)n(Cc3ccc(F)cc3)c2=O)cc1	95.2% (inactive) and 86.5% (inactive)
CCN(CC)C(=O)c1cccnc1	97.4% (inactive)
Cc1ccc(S(=O)(=O)Nc2ccc3cc([N+](=O)[O-])ccc3c2[N+](=O)[O-])cc1	57.8% (inactive) and 69.4% (inactive)
CCC(C)C1(C2CCCC2)NC(=O)NC1=O (stereo not given)	112% (inactive) and 94% (inactive)
O=S(=O)(Nc1ccccc1)C1CCCCC1	86.5% (inactive) and 98.7% (inactive)
O=C(c1ccc(Cl)cc1)C(NCCO)c1ccc(Cl)cc1 (stereo not given)	102% (inactive)
O=[N+]([O-])c1ccc(/C=N\NC(=S)Nc2ccc(F)cc2)cc1	97.1% (inactive) and 106% (inactive)
CCOC(=O)C(C(=O)OCC)C(c1ccccc1)N1CCN(c2ccccc2)CC1 (stereo not given)	112% (inactive) and 98.1% (inactive)
CCOc1ccc2c(S(=O)(=O)O)cccc2c1[N+](=O)[O-]	87% (inactive) and 96.1% (inactive)

same assay, conditions: 100 µM

Compound	growth
Cc1[nH]c(-c2nc3ccccc3[nH]2)c(C)c1C(=O)NC(C)C1CCCCC1 (stereo not given)	-97.2% (active)
